Assay results taken from PubChem BioAssay AID1892 (NMMLSC, 2009).
About 140 (2.4%) of roughly 5,900 compounds were called active. No stated cut-off is given here; in the data, active means binding response below about 16% or above about 210%; inactive means in between. For the sample, actives were picked, then their nearest neighbours and some compounds at random.

Target: Mitogen-activated protein kinase kinase kinase 2 (Homo sapiens) (UniProt Q9Y2U5)
Assay: wildtype MEKK2 PB1-MEK5 interaction enhancers or blockers – biochemical, single concentration, multiplex bead flow cytometry, confirmation (AID 1892)
Settings: Alexa488-MEK5 binding to MEKK2 WT, at 10 µM, actives lie on both sides

Binding response (% of control), inactive:
CCc1ccc2nc(Nc3ncc(C(C)=O)c(C)n3)nc(C)c2c1 103%
O=C(Cc1cccc2ccccc12)Nc1ccc2oc(-c3ccccc3)nc2c1 115%
COc1ccccc1NC(=S)N1CCN(c2ccc(F)cc2)CC1 100%
CC(C)CC(=O)NC(=S)NCc1ccccc1 98%
Cn1c(=NC(=O)CSCC(=O)N2CCCCC2)sc2ccccc21 103%
O=C1Nc2ccc(Br)cc2/C1=N/N=C/C1=C(N2CCOCC2)C(=C\c2ccccc2)/CC1 47%
CCN1CCN(c2ccc(S(=O)(=O)N3CCCCC3)cc2NC(=O)Cc2c(Cl)cccc2Cl)CC1 125%
CN(CC(=O)Nc1cccc(F)c1)CC(=O)Nc1cccc([N+](=O)[O-])c1 99%
COc1cc(/C=C2\SC(=S)N(Nc3ncc(C(F)(F)F)cc3Cl)C2=O)cc(OC)c1OC 74%
O=C(NCCC1=CCCCC1)c1ccc(Cl)c([N+](=O)[O-])c1 105%
Cc1ccc(S(=O)(=O)/N=S(\C)C(C)C)cc1 (stereo not given) 101%
Cc1ccc(C(=O)NC(=S)Nc2ccc3[nH]c(=O)[nH]c3c2)cc1C 101%
Cc1ccc(S(=O)(=O)NC(=O)N2CCCC(C)(C)C2)cc1 101%
c1ccc(CN2CCC(N=C3NN=C(c4ccc5c(c4)OCCO5)CS3)CC2)cc1 164%
CCOc1nnc(C)c2c(C)n(-c3cccc(Cl)c3)nc12 86%
O=C(c1cnn(-c2ccc(Cl)cc2)c1)c1ccccc1O 112%
CCOC(=O)CN(C)S(=O)(=O)c1ccc(-c2cc(C(=O)OC)sc2C(F)(F)F)cc1 101%
CN(c1ccccc1)c1ccc(/C=c2\s/c(=C(/C#N)C(=O)C(C)(C)C)n(Cc3ccco3)c2=O)cc1 73%
Cc1ccc(N(CCC(=O)O)S(=O)(=O)c2cccc(C(F)(F)F)c2)cc1 102%
COc1ccc(S(=O)(=O)Nc2ccc3oc(C)c(C(C)=O)c3c2)cc1 95%
COc1ccccc1OCCNCC(O)COc1cccc2[nH]c3ccccc3c12 (stereo not given) 159%
CCCc1nnc(SCC(=O)N2C(C)CCCC2C)n1CC (stereo not given) 110%
CC(C)(C)NC(=O)Cn1cnc([N+](=O)[O-])n1 96%
C=C(C)C1CC=C(C)/C(=N\NC(=O)CNc2ccccc2OC)C1 (stereo not given) 107%
Cc1c(-c2ccccc2)cn2c1-c1ccc(C)n1CC2 93%
CCOC(=O)N1CCN(CC(=O)n2c(C)c(C)c3ccccc32)CC1 93%
N=C(N)SCc1cccc2ccccc12 105%
CN(C)CCCN(C(=O)c1ccc(S(=O)(=O)N2CCCc3ccccc32)cc1)c1nc2ccc(F)cc2s1 198%
CSCC[C@H](NC(=O)CCCn1nnc2ccccc2c1=O)C(=O)O 105%
CCO[C@H]1OC(C(=O)N2CCOCC2)=C[C@@H](c2ccc3c(c2)OCO3)[C@@H]1CCCO 101%
CCOC(=O)c1sc2nc(C)nc(SCC(N)=O)c2c1C 102%
CCN(CC)C(=O)CC(c1ccc2c(c1)OCO2)c1c(OC)cc(OC)c2c(-c3ccccc3)cc(=O)oc12 (stereo not given) 99%
COc1cc2c(cc1OC)CN(C(=O)c1ccc(S(=O)(=O)N3CCCCCC3)cc1)CC2 97%
COc1cc(C)nc(N2CCCC(C(=O)NCC(C)C)C2)n1 (stereo not given) 97%
COCC(C)NC(=O)COc1nncc2ccccc12 (stereo not given) 96%
CC(C)(C)NC(=O)c1cccc(NC(=O)Cc2ccc(Br)cc2)c1 100%
O=C(NC1CCN(Cc2ccccc2)CC1)c1cc(Br)c(Br)[nH]1 128%
O=C(O)/C(=C/c1cccnc1)NC(=O)c1ccccc1 103%
Cc1nc2cc(S(=O)(=O)C(F)(F)F)ccc2s1 106%
COc1ccc(SC[C@H](Cc2ccccc2)N2CCN(CCc3ccccc3)CCC2=O)cc1 129%
O=C(Nc1cccnc1)c1cc(Cl)ccc1Cl 109%
C=CCN1C=C2C(=O)C(C)(OC(=O)CCc3ccccc3)C(=O)C=C2C=C1c1ccc(C#N)cc1 (stereo not given) 98%
COc1ccc(C(=O)C[n+]2ccc(C)cc2)cc1 104%
COc1ccc(C2CC(c3cccs3)=NN2c2nc(C)c(C(C)=O)s2)cc1OC (stereo not given) 82%
CCCCNC(=O)N1CCCC(N(C)CCc2ccc(OC)c(OC)c2)C1 (stereo not given) 103%
Cc1ccc(C(=O)N/C(=C/c2ccco2)C(=O)NCCc2c[nH]c3ccccc23)cc1C 101%
Cc1cn(COC/C=C/c2ccccc2)c(=O)[nH]c1=O 103%
C=CCn1c(=S)sc2c(=O)[nH]c(C)nc21 106%
CCOC(=O)c1c(Cc2ccc(Cl)cc2)c[nH]c1C 105%
Cc1cccc(CN2CCC(CNC(=O)Nc3ccc(F)c(Cl)c3)CC2)c1 126%
CC1(C)Cc2cccc(OCC(=O)N3CCN(c4ccc([N+](=O)[O-])cc4)CC3)c2O1 99%
CCOC(=O)c1cc2occc2n1CC(=O)N1CCN(C(=O)c2ccco2)CC1 92%
CN(Cc1ccccc1)CC(O)COc1ccc(CNCc2cc3ccccc3s2)cc1 (stereo not given) 129%
CC(=O)Nc1ccc(N2CCOCC2)c(C(=O)Nc2cccc(C)c2)c1 102%

Binding response (% of control), active:
CCCCCCCCCCOC(=O)Cn1c(COc2cccc(OC)c2)[n+](C)c2ccccc21 257%
CCN(CC)CCOc1ccc2c(c1)C(=NNC(=O)c1ccccn1)c1cc(OCCN(CC)CC)ccc1-2 210%
CCc1ccc(-c2nn(-c3ccccc3)cc2CSC(=N)N)cc1 210%
CCCCCCCCCCOC(=O)Cn1c(COc2ccc(C)cc2)[n+](C)c2ccccc21 217%
O=C(NCCCN1CCCCCC1)C1CC(=O)N(C2CCCC2)C1 (stereo not given) 1% [inhibitor]
CCC(=C/c1sc2ccc3ccccc3c2[n+]1C)/C=C1\Sc2ccc3ccccc3c2N1C 13% [inhibitor]
